TDP1 cell noCPT – qHTS for Inhibitors of human tyrosyl-DNA phosphodiesterase 1 (TDP1): qHTS in cells in absence of CPT | 420,000 tested, 15% active | Potency, µM (titrated, usually from 46.2 µM), without a hit: top-dose activity change, negative = growth inhibition, usual class: inhibitors | DT40 Tdp1-/- hTDP1 cells, no CPT, ATP luminescence, 48 h; note: potency is the fitted concentration of half-maximal effect; nearly all actives have a fitted effect of over 55% in size
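Chicken DT40 Tdp1-/- cells stably complemented with human TDP1 were seeded at 400 cells/well with DMSO in place of 20 nM camptothecin. After compound pinning, cells grew at least 48 hr at 37 °C; viability read by CellTiter-Glo luminescence.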
HT1080 IDH1KD tx – HT-1080 IDH1 knockdown cell toxicity (counter line) | AID 686971 | HT-1080 IDH1 knockdown viability, ATP luminescence, 48 h | 360,000 tested, 2% active | Potency, µM (series often up to 46.1 µM), for inactives: at the top dose activity, negative = toxicity, actives largely listed as cytotoxic;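 note: potency is the fitted concentration of half-maximal effect; 0% = DMSO wells and -100% = cell-free medium wells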
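After a 2 h attachment period, IDH1KD HT-1080 cells took pin-transferred compound for 48 h at 37 °C; ATP-based luminescence after 10 min room-temperature reagent incubation reported viability.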
TDP1 cell CPT – growth inhibition of DT40 Tdp1-/-;hTDP1 cells with camptothecin (screen for TDP1 inhibitors); chicken DT40 Tdp1-/-;hTDP1 cells + 20 nM CPT, ATP luminescence, 48 h; Potency, µM (doses to about 46.2 µM), for the others: at the top dose activity change, negative = growth inhibition, usual class: inhibitors; 420,000 tested, 12% active; AID 686979; note: potency is the fitted concentration of half-maximal effect; nearly all actives have a fitted effect of over 55% in size
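Chicken DT40 Tdp1-/- cells stably complemented with human TDP1 were seeded at 400 cells/well in medium containing 20 nM camptothecin, exposed to pin-transferred compounds, and grown at 37 °C for at least 48 hr. Viability was read as ATP luminescence.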
IL-1B inflam inh – inhibitors of inflammasome signaling (IL-1 beta secretion); THP-1 LPS/ATP IL-1B secretion, AlphaLISA, 16 h; hits give low values; activity change, % at 57.5 µM; 360,000 tested, 4.7% active; AID 743279; in the data active = activity change below about -50%; inconclusive = mostly about -30% to -49%
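Secreted IL-1B measured by AlphaLISA bead assay after 16 h compound exposure of THP-1 cells; compounds (final up to 57.5 uM) added 1 h before LPS (250 ng/mL) and ATP (1.25 mM) stimulation; lower signal means less secretion.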
HT1080NT lethal – kills 2HG-producing HT-1080-NT fibrosarcoma cells; HT-1080-NT fibrosarcoma viability, CellTiter-Glo ATP luminescence, 48 h; Potency, µM (doses to about 46.1 µM), without a hit: at the highest dose activity, negative = less viability, usual class: cytotoxic; 360,000 tested, 1.6% active; AID 686970;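 note: NT is the 2HG producing partner of a matched IDH1 knockdown line; potency is the fitted concentration of half-maximal effect; 0% = DMSO-treated cells and -100% = media-only wells without cells; nearly all actives have a fitted effect of over 55% in size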
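Viability by CellTiter-Glo luminescence after 48 h compound exposure at 37C of HT-1080-NT cells (750/well, RPMI, 5% FBS). % activity scaled between DMSO wells and medium-only wells, then curve-fitted and categorized by curve class.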
The depositor's hits bear a star; ? = inconclusive; . = no result given; [ ] = another dose, or the depositor's remark. Only some compounds are listed: those with a hit (about 19% of all), similar ones and a draw of the others. Unless noted, calls come from the whole dose curve; as a rule, active = well fitted curve in the direction sought with a large enough effect; inconclusive = small, poorly fitted or top-dose-only effect, or another doubt; inactive = no such curve, though single readings can be large; an effect the other way counts as inactive or inconclusive. Unless noted, % is set by controls: 0 for no effect and ±100 for the full control effect.

SMILES	TDP1 cell noCPT	HT1080 IDH1KD tx	TDP1 cell CPT	IL-1B inflam inh	HT1080NT lethal
COc1ccc2c(c1)OC(=O)CC2c1cc(OC)c(OC)c(OC)c1 (stereo unspecified)	?	14.6µM*	?	78.8	?
COc1ccc(CN(C)C[C@@H]2OCCCC[C@H](C)Oc3ccc(NC(=O)Cc4ccccc4)cc3C(=O)N([C@@H](C)CO)C[C@@H]2C)cc1	23.1µM*	-24.7%	8.2%	-7.3	-22.8%
Cn1c(=O)c(S(=O)C2CCCCC2)c(O)c2ccccc21 (stereo unspecified)	-22.4%	4.0%	-7.1%	31.1	-2.8%
CCOC(=O)N1CCN(S(=O)(=O)c2ccc(C(=O)NNc3nc4c(C)cccc4s3)cc2)CC1	16.4µM*	?	16.4µM*	86.4	?
CN(Cc1cnccn1)Cc1ccccc1OCC(O)CN1CCc2ccccc2C1 (stereo unspecified)	?	-13.7%	-26.1%	5.8	-0.1%
CC(Sc1nnc(-c2ccccc2)c(-c2ccccc2)n1)C(=O)N1CCc2ccccc21 (stereo unspecified)	16.4µM*	-17.5%	?	-6.8	-10.6%
CC(C)c1ccc(OCCCN2CCCC2)cc1	-15.1%	-0.3%	?	10.9	-0.8%
O=[N+]([O-])c1ccc(CN2CCN(Cc3c[nH]c4ccccc34)CC2)cc1	?	?	?	-68.9*	-29.7%
Cc1ccc2c(=O)cc(C(=O)Nc3c(C)cccc3C)oc2c1	-23.6%	.	-22.4%	.	.
CCOC(=O)Cc1csc(NC(=O)/C=C\c2ccccc2)n1	?	-22.0%	?	-7.5	-19.2%
Clc1ccc2c(ccc[n+]2CCC2CCCCC2)c1	8.91µM*	.	10µM*	.	.
O=C(/C=C/c1ccc(Cl)cc1)c1cccnc1	8.2µM*	?	5.8µM*	?	-19.7%
O=C(COC(=O)c1ccccc1)NCCCCc1ccccc1	?	1.5%	-10.9%	-10.4	0.9%
CCOc1ccc(NC(=O)CSc2cn[nH]n2)cc1	-54.4%	-0.1%	-2.8%	3.6	-18.4%
CCC(=O)NC(=S)Nc1ccc(N2CCN(C(=O)c3ccc(Cl)cc3)CC2)cc1	?	-10.4%	20.6µM*	-9.3	-28.9%
CCOC1=C2CN(S(=O)(=O)c3ccc(C)cc3)[C@H](c3ccccc3)C[C@H]2n2c(=O)n(-c3ccccc3)c(=O)n2C1	-1.9%	21.6%	-0.1%	-14.6	18.1%
CCOC(=O)C1(CC2CCCCO2)CCN(Cc2ccccc2-c2ccco2)CC1 (stereo unspecified)	20.6µM*	9.7%	?	39.6	3.6%
CCOc1ccc(C(C(=O)NC2CCCC2)N(C(=O)c2snc(C(N)=O)c2N)c2cccc(O)c2)cc1 (stereo unspecified)	16.4µM*	-8.4%	?	-5.6	-11.7%
COc1cc(CNS(=O)(=O)c2ccc3c(c2)CC(C)N3C(C)=O)cc(OC)c1OC (stereo unspecified)	?	-12.1%	10.3µM*	35.4	6.2%
c1ccc(-c2cn3ccccc3n2)cc1	-26.1%	-21.9%	13.0%	12.1	-2.1%
CC(=O)c1c(N2CCCC2)nc(=S)n(-c2ccccc2)c1C	8.2µM*	-5.0%	11.6µM*	-4.2	14.0%
Cc1ccccc1OCC(=O)Nc1ccccc1NC(=O)c1ccco1	-29.4%	3.8%	7.3%	30.7	3.6%
Cc1ccccc1NC(=O)Cn1nnc(-c2ccc(N3CCOCC3)cc2)n1	-13.0%	-20.1%	-16.5%	15.0	0.0%
CCOc1ccc(NC(=O)C2CCN(S(=O)(=O)c3ccc4c(c3)CC(C)N4C(C)=O)CC2)cc1 (stereo unspecified)	?	-8.0%	?	51.6	-2.6%
CCC1(CC)Cc2ccccc2C(=O)N1	-0.6%	12.6%	3.0%	5.6	11.0%
SMILES	TDP1 cell noCPT	HT1080 IDH1KD tx	TDP1 cell CPT	IL-1B inflam inh	HT1080NT lethal
Cc1ncoc1C(=O)N1CCc2c([nH]c3ccccc23)C1c1ccccc1F (stereo unspecified)	-16.4%	-19.8%	-0.9%	-6.8	?
CCCS(=O)(=O)NC(=O)C1(C)CCCN(C(=O)c2cc(C(C)(C)C)nn2C)C1 (stereo unspecified)	-0.8%	6.5%	-1.2%	12.1	22.1%
COc1cc(C(=O)N2CCc3c([nH]c4ccccc34)C2c2ccc(F)cc2)cc(OC)c1OC (stereo unspecified)	14.6µM*	.	13µM*	.	.
O=S(=O)(c1ccc(NC(=S)N/N=C/c2ccc(N3CCOCC3)cc2)cc1)N1CCOCC1	3.66µM*	2.2%	4.11µM*	12.6	9.5%
Cc1cccc(NC(=O)/C(=C\c2ccc([N+](=O)[O-])o2)NC(=O)c2ccc(Cl)cc2)c1	?	-6.3%	?	?	-14.7%
O=C(c1c(F)c(F)c(F)c(F)c1F)N1CCN(c2cccc(C(F)(F)F)c2)CC1	18.4µM*	?	?	-3.8	?
CCCn1c(SCC(=O)Nc2c(C)cccc2CC)nnc1C(C)C	-4.0%	14.6%	-8.6%	5.5	8.7%
COc1ccc(C(=O)N/N=C/c2ccc(OC)c(OS(=O)(=O)c3ccccc3)c2)cc1	16.4µM*	?	-60.1%	0.0	1.5%
C=CCn1c(SCC#N)nc2ccc(Cl)cc2c1=O	-20.7%	.	-5.8%	.	.
NC(=O)c1cc(Br)cc2c3c([nH]c12)CCCC3	23.1µM*	?	18.4µM*	-80.6*	?
C=CC(=O)N1C/C(=C/c2ccc(Cl)cc2)C(=O)/C(=C\c2ccc(Cl)cc2)C1	0.411µM*	2.91µM*	0.231µM*	-115.2*	5.8µM*
COc1ccccc1N1CCN(C(=O)c2cc(-c3ccc(C)cc3)on2)CC1	?	-4.8%	?	-1.0	-4.3%
O=C(CSc1ccc(-c2nc3ccccc3[nH]2)cn1)Nc1ccc(S(=O)(=O)NC2CC2)cc1	20.6µM*	-10.3%	25.9µM*	11.4	-18.7%
COc1cc(/C=C/C(=O)Nc2nnc(C(C)(C)C)s2)cc(OC)c1OC	?	4.2%	?	-9.3	-3.0%
Cc1cc(C)cc(NC(=O)C2CCN(c3nnc(-n4c(C)ccc4C)s3)CC2)c1	?	.	-75.2%	.	.
COc1ccc(C2=Nc3ccccc3NC(=O)C2N(CCCn2ccnc2)C(=O)c2cccc(S(C)(=O)=O)c2)cc1 (stereo unspecified)	3.7%	11.2%	2.4%	-12.0	17.0%
COc1cccc(N2CCN(C(=O)c3cc4c(=O)n(Cc5ccco5)ccc4nc3C)CC2)c1	16.4µM*	.	16.4µM*	.	.
O=C(O)COc1ccc(/C=N/n2c(COc3ccccc3)nc3ccccc3c2=O)cc1	?	2.4%	-24.2%	-8.7	1.0%
CCCCC1Cc2[nH]c(=S)[nH]c(=O)c2C(c2cccc3ccccc23)O1 (stereo unspecified)	?	?	-15.0%	26.5	-24.2%
CS(=O)(=O)N(Cc1ccccc1)c1ccccc1C(=O)N1CCN(c2ccccc2)CC1	16.4µM*	-13.4%	20.6µM*	0.0	0.4%
Cc1ccc(NC(=O)C2CCN(S(=O)(=O)c3cccs3)CC2)cc1	?	-19.2%	?	-26.0	-7.2%
Cc1ccc(NC(=O)Cn2cc3c(n2)CCC(C)C3)cc1C (stereo unspecified)	-0.3%	.	-24.4%	.	.
Cc1ccc(Cl)cc1N1CCN(C(=O)C2CCCN(S(=O)(=O)c3cnc[nH]3)C2)CC1 (stereo unspecified)	23.1µM*	7.9%	14.6µM*	-2.5	15.7%
C[C@H](CO)N1C[C@H](C)[C@@H](CN(C)C(=O)Nc2ccc3c(c2)OCO3)Oc2ccc(NC(=O)C3CCCCC3)cc2C1=O	-10.6%	-0.7%	-14.0%	-8.6	3.3%
COc1cccc([C@@H]2Nc3ccc(C(=O)O)cc3[C@@H]3C=CC[C@@H]32)c1OC	-0.1%	.	1.2%	.	.

Screening data (PubChem)
